Usually inhibition stands for the drop in the measured response relative to a control, in per cent.

Each structure is given as a SMILES string.

Assay [1] has as its target Sphingosine kinase 1 (Homo sapiens) (UniProt Q9NYA1). The note with it: at 1 µM.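 Note: mean SPHK1 inhibition value reported from the GSK PKIS kinase panel screen.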
Assay [2] concerns the target T1, Sphingosine kinase 2 (Homo sapiens) (UniProt Q9NRA0).
T1 sequence (whole entry): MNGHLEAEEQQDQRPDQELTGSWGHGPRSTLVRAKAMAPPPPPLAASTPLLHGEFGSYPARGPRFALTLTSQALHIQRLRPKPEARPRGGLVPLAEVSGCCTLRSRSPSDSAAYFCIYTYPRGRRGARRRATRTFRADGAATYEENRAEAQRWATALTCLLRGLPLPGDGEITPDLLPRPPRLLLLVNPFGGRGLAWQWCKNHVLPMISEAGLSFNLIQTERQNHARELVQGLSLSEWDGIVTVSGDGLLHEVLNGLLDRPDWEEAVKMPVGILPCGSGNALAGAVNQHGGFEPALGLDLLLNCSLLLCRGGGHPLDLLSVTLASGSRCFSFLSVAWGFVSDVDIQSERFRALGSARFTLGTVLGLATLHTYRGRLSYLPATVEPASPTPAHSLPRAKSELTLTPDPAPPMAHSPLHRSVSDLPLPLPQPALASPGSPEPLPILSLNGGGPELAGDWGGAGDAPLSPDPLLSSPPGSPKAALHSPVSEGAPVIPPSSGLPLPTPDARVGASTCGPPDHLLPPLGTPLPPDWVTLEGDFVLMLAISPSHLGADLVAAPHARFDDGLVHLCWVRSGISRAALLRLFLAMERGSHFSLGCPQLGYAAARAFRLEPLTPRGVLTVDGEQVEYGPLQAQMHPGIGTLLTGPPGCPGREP
To be noted: at 0.1 µM.

Assay [3] concerns the target T1, Sphingosine kinase 2 (Homo sapiens). To be noted: at 1 µM.
Assay [4] concerns the target Casein kinase II subunit alpha (Homo sapiens) (UniProt P68400). To be noted: at 0.1 µM.
The target is the same in assay [5]. To be noted: at 1 µM.
In assay [6] the target is T2, Inhibitor of nuclear factor kappa-B kinase subunit alpha (Homo sapiens) (UniProt O15111).
T2 sequence (whole entry): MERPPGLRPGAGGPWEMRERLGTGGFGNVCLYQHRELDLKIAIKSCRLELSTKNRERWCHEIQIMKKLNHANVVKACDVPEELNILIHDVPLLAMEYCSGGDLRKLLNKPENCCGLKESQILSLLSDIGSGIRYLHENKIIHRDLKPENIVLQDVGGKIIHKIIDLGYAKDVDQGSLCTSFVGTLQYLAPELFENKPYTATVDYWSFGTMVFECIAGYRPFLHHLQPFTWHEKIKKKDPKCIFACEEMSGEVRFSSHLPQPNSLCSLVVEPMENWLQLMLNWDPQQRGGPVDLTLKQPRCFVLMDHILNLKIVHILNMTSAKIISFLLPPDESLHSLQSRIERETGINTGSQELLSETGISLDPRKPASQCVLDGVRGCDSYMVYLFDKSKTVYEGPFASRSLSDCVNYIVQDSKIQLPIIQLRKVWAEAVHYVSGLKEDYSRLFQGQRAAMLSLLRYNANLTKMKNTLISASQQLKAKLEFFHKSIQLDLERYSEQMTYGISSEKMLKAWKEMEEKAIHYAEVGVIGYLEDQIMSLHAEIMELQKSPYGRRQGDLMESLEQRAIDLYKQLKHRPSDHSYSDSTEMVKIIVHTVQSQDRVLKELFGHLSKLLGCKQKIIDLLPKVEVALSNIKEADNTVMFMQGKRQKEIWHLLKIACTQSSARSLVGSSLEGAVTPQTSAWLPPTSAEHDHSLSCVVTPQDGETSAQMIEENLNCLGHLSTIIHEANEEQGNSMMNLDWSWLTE
To be noted: at 0.1 µM.

The target of assay [7] is T2, Inhibitor of nuclear factor kappa-B kinase subunit alpha (Homo sapiens). To be noted: at 1 µM.
Assay [8] addresses T3, Inhibitor of nuclear factor kappa-B kinase subunit beta (Homo sapiens) (UniProt O14920).
T3 sequence (whole entry): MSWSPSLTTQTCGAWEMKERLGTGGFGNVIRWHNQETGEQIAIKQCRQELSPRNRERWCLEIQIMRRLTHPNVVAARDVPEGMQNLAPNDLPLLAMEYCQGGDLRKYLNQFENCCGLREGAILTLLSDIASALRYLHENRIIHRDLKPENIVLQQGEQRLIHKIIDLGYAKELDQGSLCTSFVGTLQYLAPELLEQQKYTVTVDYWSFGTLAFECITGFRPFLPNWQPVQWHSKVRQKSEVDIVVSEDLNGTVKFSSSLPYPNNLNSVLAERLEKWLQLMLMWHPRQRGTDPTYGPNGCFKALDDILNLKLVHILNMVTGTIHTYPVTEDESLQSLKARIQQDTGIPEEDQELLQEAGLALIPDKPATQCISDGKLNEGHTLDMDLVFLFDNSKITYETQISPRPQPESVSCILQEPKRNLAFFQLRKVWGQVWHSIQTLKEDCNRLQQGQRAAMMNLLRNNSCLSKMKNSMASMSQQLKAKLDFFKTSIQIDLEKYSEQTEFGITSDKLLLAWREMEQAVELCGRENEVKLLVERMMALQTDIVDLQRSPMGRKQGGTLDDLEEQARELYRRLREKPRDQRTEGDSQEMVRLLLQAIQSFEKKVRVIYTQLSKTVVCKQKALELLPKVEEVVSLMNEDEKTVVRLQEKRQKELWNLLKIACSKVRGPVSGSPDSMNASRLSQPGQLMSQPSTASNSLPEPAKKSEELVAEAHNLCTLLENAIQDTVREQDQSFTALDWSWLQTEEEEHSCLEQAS
The note with it: at 0.1 µM.

Assay [9] deals with T3, Inhibitor of nuclear factor kappa-B kinase subunit beta (Homo sapiens). The note with it: at 1 µM.
In assay [10] the target is T4, Inhibitor of nuclear factor kappa-B kinase subunit epsilon (Homo sapiens) (UniProt Q14164).
T4 sequence (whole entry): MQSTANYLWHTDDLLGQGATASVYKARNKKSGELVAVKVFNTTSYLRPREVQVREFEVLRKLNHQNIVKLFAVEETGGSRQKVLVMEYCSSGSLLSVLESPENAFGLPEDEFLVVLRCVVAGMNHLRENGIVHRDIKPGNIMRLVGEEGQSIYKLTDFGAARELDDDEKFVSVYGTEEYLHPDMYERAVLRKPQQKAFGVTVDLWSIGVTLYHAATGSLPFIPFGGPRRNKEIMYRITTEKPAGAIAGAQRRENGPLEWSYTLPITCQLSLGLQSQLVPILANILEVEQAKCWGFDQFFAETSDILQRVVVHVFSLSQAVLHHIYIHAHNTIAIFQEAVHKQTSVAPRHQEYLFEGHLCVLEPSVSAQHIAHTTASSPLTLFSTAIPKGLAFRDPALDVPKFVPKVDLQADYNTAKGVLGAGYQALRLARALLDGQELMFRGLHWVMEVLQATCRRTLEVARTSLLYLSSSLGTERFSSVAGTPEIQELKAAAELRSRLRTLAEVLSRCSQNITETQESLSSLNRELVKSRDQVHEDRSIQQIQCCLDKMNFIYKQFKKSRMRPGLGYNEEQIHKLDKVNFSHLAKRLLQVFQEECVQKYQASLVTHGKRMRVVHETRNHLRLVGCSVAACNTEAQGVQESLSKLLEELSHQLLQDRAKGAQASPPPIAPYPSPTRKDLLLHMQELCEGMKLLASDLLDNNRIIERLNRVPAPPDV
The note with it: at 0.1 µM.

The target of assay [11] is T4, Inhibitor of nuclear factor kappa-B kinase subunit epsilon (Homo sapiens). To be noted: at 1 µM.
In assay [12] the target is T5, Serine/threonine-protein kinase Nek1 (Homo sapiens) (UniProt Q96PY6).
T5 sequence (whole entry): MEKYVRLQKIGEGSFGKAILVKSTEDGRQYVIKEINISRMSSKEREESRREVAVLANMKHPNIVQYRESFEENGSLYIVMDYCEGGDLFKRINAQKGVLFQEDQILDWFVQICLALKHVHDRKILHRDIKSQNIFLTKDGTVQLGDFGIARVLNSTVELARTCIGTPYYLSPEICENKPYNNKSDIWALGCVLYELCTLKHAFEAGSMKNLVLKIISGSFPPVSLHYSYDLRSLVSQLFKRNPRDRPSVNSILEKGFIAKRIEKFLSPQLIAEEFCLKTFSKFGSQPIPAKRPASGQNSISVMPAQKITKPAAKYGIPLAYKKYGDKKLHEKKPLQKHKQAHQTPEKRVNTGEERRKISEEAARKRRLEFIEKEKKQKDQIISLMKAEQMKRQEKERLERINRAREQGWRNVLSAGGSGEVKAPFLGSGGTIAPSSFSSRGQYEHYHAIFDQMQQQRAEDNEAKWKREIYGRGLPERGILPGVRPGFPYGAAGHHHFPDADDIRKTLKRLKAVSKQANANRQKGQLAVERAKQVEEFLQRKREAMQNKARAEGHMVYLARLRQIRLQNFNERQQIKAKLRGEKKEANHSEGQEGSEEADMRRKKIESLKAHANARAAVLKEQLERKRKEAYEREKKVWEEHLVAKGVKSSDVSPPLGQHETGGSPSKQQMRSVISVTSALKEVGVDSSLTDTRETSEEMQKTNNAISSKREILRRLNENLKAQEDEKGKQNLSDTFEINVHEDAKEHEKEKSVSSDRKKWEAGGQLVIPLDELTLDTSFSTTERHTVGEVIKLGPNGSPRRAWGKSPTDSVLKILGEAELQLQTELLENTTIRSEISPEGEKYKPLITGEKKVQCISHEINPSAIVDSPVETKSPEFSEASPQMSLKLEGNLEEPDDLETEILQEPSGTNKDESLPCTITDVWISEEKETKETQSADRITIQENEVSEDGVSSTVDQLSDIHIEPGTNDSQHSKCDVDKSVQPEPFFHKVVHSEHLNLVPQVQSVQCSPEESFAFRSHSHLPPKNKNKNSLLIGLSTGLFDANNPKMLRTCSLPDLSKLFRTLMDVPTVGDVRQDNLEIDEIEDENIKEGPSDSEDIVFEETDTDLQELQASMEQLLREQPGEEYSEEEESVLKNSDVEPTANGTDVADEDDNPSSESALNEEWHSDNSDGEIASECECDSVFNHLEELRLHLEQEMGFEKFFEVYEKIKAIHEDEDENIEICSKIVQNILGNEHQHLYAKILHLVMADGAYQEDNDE
The note with it: at 0.1 µM.

In assay [13] the target is T5, Serine/threonine-protein kinase Nek1 (Homo sapiens). The note with it: at 1 µM.
The target in assay [14] is T6, Serine/threonine-protein kinase Nek2 (Homo sapiens) (UniProt P51955).
T6 sequence (whole entry): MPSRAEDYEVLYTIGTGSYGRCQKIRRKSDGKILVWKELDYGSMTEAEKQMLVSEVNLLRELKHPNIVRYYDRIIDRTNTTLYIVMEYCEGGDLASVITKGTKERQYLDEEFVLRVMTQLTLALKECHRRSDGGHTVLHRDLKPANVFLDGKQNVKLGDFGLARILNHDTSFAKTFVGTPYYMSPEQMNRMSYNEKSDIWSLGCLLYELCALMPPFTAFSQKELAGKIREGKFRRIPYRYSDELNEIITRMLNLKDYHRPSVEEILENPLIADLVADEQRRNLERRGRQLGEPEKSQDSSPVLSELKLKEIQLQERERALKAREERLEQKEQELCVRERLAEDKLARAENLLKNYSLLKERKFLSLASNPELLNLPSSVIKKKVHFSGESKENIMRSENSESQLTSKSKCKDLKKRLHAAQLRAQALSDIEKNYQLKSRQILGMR
To be noted: at 0.1 µM.

In assay [15] the target is T6, Serine/threonine-protein kinase Nek2 (Homo sapiens). The note with it: at 1 µM.
The target in assay [16] is Serine/threonine-protein kinase Nek6 (Homo sapiens) (UniProt Q9HC98). The note with it: at 0.1 µM.
For assay [17] the target is unchanged. The note with it: at 1 µM.
In assay [18] the target is Serine/threonine-protein kinase Nek7 (Homo sapiens) (UniProt Q8TDX7). To be noted: at 0.1 µM.
Assay [19] has the same target. To be noted: at 1 µM.
The target in assay [20] is T7, Serine/threonine-protein kinase Nek9 (Homo sapiens) (UniProt Q8TD19).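 Note: reported value is the mean percent inhibition of NEK9.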
T7 sequence (whole entry): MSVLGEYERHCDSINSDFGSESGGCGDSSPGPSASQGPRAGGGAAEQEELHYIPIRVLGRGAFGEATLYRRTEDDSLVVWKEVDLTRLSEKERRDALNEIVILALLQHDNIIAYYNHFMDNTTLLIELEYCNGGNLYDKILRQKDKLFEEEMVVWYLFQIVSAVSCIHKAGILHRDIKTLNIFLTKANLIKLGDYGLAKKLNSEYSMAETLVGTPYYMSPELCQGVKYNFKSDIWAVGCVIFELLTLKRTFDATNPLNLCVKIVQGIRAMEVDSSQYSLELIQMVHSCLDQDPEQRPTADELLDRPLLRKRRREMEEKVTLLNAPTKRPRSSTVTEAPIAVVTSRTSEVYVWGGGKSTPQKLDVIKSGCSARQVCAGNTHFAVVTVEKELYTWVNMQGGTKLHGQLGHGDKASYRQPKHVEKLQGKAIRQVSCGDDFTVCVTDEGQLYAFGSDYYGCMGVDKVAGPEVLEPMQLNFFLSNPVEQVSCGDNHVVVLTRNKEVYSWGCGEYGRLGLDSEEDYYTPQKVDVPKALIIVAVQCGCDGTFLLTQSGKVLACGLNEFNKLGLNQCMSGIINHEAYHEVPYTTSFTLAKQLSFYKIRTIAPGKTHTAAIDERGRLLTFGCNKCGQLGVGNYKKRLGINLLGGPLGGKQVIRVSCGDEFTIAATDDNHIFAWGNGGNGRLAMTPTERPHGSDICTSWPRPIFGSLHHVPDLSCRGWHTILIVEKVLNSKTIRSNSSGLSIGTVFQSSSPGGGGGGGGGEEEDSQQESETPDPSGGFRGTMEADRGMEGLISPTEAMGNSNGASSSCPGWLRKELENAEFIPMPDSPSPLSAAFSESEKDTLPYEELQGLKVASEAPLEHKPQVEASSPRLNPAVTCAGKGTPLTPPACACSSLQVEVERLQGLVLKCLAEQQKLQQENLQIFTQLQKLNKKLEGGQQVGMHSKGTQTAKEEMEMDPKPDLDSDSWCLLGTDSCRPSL
To be noted: at 0.1 µM.

Chain of Serine/threonine-protein kinase Nek7 (Homo sapiens) (Q8TDX7 whole entry, looked up): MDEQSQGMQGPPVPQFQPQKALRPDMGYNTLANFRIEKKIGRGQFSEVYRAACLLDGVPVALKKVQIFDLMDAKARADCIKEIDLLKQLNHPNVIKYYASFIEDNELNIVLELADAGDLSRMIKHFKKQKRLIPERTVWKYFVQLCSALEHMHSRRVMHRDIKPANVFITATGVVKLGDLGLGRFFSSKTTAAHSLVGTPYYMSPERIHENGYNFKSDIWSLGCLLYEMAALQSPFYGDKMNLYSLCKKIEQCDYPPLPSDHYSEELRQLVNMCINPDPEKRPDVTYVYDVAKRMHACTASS
Chain of Serine/threonine-protein kinase Nek6 (Homo sapiens) (Q9HC98 whole entry): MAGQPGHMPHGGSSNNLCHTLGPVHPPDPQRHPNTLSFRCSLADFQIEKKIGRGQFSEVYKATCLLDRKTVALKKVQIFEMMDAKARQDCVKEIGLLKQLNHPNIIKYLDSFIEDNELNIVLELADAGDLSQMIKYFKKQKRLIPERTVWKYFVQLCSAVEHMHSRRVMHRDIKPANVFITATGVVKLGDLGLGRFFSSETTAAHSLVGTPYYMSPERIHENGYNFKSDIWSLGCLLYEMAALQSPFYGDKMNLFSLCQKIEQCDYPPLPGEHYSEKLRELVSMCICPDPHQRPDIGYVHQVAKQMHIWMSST
Chain of Casein kinase II subunit alpha (Homo sapiens) (P68400 whole entry, looked up): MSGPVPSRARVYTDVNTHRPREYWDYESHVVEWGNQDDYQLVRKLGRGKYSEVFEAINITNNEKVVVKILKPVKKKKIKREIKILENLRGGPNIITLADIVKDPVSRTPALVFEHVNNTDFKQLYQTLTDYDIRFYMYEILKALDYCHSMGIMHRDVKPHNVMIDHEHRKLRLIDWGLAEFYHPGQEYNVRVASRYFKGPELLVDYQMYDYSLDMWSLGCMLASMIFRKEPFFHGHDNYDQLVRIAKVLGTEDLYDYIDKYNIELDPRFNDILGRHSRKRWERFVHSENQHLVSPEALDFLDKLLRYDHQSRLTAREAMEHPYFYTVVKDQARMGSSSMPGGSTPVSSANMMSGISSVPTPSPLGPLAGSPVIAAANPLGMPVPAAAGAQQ
Chain of Sphingosine kinase 1 (Homo sapiens) (Q9NYA1 whole entry): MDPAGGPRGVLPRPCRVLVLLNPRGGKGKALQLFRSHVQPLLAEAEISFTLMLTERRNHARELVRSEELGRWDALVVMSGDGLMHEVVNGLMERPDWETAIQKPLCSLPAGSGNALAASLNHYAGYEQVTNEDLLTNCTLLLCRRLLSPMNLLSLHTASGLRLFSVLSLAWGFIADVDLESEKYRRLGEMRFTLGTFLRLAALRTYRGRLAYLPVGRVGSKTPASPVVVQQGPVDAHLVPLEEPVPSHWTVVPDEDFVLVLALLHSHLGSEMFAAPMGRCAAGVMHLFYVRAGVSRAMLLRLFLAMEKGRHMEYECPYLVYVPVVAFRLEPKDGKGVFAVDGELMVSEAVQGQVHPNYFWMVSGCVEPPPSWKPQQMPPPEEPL

As to `COc1cc(C=NNc2ncnc3c2cnn3Cc2ccccc2)ccc1O`, the inhibition was -3.17% in [1]; 2.14% in [2]; 0.11% in assay [3]; -0.94% in assay [4]; 13.8% in assay [5]; -2.85% in [6]. Also, the inhibition in [7] is -2.41%; in [8], -2.63%; in assay [9], -2.75%; in [10], -4.31%; in assay [11], -4.1%; in assay [12], -1.23%. Besides, the inhibition in assay [13] was -0.61%; in assay [14] it was -5.42%; in assay [15], -5.26%; in [16] it was -0.58%; in [17] it was -3.89%; in assay [18] it was -6.27%. The inhibition was -2.54% in [19] and 3.47% in assay [20].

Source of the values: ChEMBL document CHEMBL1961873, “Compounds: GSK PKIS; Assays: Nanosyn kinase panel” (2012).
